Assay results as given in PubChem BioAssay AID2242 (National Center for Advancing Translational Sciences (NCATS), 2010).
Hit rate of the full screen: of about 200,000 compounds, about 720 (0.36%) were called active. Inconclusive results (about 8%) are left out. Calls come from the whole dose curve; as a rule, active = well fitted activation curve with a large enough effect; inconclusive = small, poorly fitted or top-dose-only effect, or effect the other way, or another doubt; inactive = flat fitted curve, though single readings scatter. Some of the results follow.

target: Lysosomal alpha-glucosidase (Homo sapiens) (UniProt P10253); assay: qHTS Assay for Activators of Human alpha-Glucosidase as a Potential Chaperone Treatment of Pompe Disease; conditions: purified enzyme, 4-MU-alpha-glucoside fluorescence, 20 min; series mostly up to 76.9 µM; note: nearly all actives have a fitted effect of over 80% in size
Outline: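 Fluorogenic assay, 4 nM enzyme, 400 uM 4-methylumbelliferyl-[…], pH 5.0 citrate/phosphate buffer with 0.005% Tween-20, compounds up to 77 uM, 20 min at room temperature. NaOH/glycine stop, Ex 365/Em 440 nm; AC50 from Hill fits.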
Potency is the fitted concentration of half-maximal effect.

| SMILES | Potency |
| --- | --- |
| N#Cc1cc2c(=O)n3ccccc3nc2n(CCCN2CCOCC2)c1=O | 35.5 µM (active) |
| Cc1cc(N2CCOCC2)nc2ccc(NC(=O)CCC(=O)N3CCCCC3)cc12 | 35.5 µM (active) |
| COc1ccc(-c2cc(C(F)(F)F)n3nc(N)nc3n2)cc1 | 35.5 µM (active) |
| COC(=O)c1nc2nc(-c3cccs3)cc(C(F)(F)F)n2n1 | 35.5 µM (active) |
| COc1ccc2cc(/C=N/NC(=O)CN(c3ccccc3)S(=O)(=O)c3ccccc3)c(Cl)nc2c1 | 35.5 µM (active) |
| Fc1ccc(N2N=C(c3cccs3)CC2c2ccccc2)cc1 (configuration not stated) | 31.6 µM (active) |
| COc1ccccc1C1CN(c2ccc(F)cc2F)N=C1c1cccs1 (configuration not stated) | 28.2 µM (active) |
| Cc1nc2cc3ccccc3cc2c(=O)[nH]1 | 25.1 µM (active) |
| CCN1CCN(Cc2c(O)c(Cl)cc3c(C)cc(=O)oc23)CC1 | 35.5 µM (active) |
| CSc1cnc2c(=O)n(C)c(=O)[nH]c2n1 | 35.5 µM (active) |
| Nc1nc2nccc(-c3ccc(Cl)cc3)n2n1 | 22.4 µM (active) |
| O=c1c(-c2nnc(SCc3ccc(Cl)c(Cl)c3)o2)cccn1Cc1ccccc1 | 35.5 µM (active) |
| CCCCCCc1cc2cc(C(N)=O)c(=N)oc2cc1O | 31.6 µM (active) |
| CC1OC(Oc2ccc3ccc(=O)oc3c2-c2c(O)ccc3cc(Oc4ccc5ccc(=O)oc5c4)c(=O)oc23)C(O)C(O)C1O (configuration not stated) | 39.8 µM (active) |
| Cc1cc(=O)oc2c(CN3CCN(C)CC3)c(O)c(Cl)cc12 | 35.5 µM (active) |
| Oc1ccc(N=Cc2ccc(-c3cccs3)s2)cc1 | 31.6 µM (active) |
| CCCC1(C)Nc2ccccc2-c2nc3ccccc3n21 (configuration not stated) | 31.6 µM (active) |
| CCCOc1ccc2cc(-c3ccccn3)c(=O)oc2c1 | 39.8 µM (active) |
| C=CCNC(=O)c1c(N)n(-c2cccc(S(N)(=O)=O)c2)c2nc3ccccc3nc12 | 25.1 µM (active) |
| COc1ccc(-c2cc(=Nc3c(C)n(C)n(-c4ccccc4)c3=O)c3ccccc3o2)cc1 | 35.5 µM (active) |
| CCOC(=O)C1=CN(C)C=C(C(=O)OCC)C1c1ccsc1 | 31.6 µM (active) |

| SMILES | Potency |
| --- | --- |
| CCCCn1c(=O)[nH]c(=O)c2c(C(=O)OCC)cc(-c3cccs3)nc21 | 35.5 µM (active) |
| Cc1cc(=O)oc2c(CN3CCCCC3)c(O)c(Cl)cc12 | 31.6 µM (active) |
| N#Cc1cc2ccccc2nc1N | 39.8 µM (active) |
| CCCCCCc1cc2cc(C(=O)NCc3ccccc3)c(=N)oc2cc1O | 35.5 µM (active) |
| Nc1nc2nc(-c3ccc(Cl)cc3)cc(C(F)(F)F)n2n1 | 31.6 µM (active) |
| Cc1cc(=O)oc2c(CN3CCC(C)CC3)c(O)c(Cl)cc12 | 35.5 µM (active) |
| O=c1oc2c(CN3CCOCC3)c(O)ccc2c2c1CCCC2 | 35.5 µM (active) |
| CCCCC1(C)Nc2ccccc2-c2nc3ccccc3n21 (configuration not stated) | 35.5 µM (active) |
| FC(F)(F)c1cc(-c2cccs2)nc2ncnn12 | 28.2 µM (active) |
| CCCn1c(=O)c2c(C(=O)OCC)cc(-c3ccco3)nc2n(CCC)c1=O | 35.5 µM (active) |
| COCCN1C=C(C(=O)OC)C(c2cc(Br)c(OC)c(OC)c2)C(C(=O)OC)=C1 | 35.5 µM (active) |
| CCOC(=O)c1nc2nc(-c3cccs3)cc(C(F)(F)F)n2n1 | 14.1 µM (active) |
| CN(C)C(=O)COc1ccc2cc(-c3ccccc3)c(=O)oc2c1 | 35.5 µM (active) |
| Fc1ccc(C2CC(c3cccs3)=NN2c2ccccc2)cc1 (configuration not stated) | 31.6 µM (active) |
| c1ccc2c(c1)NC1(CCCC1)n1c-2nc2ccccc21 | 31.6 µM (active) |
| COc1ccc(-c2cc3ccc(OCc4nn[nH]n4)cc3oc2=O)cc1 | 35.5 µM (active) |
| O=c1[nH]c(=O)n(Cc2ccccc2)c2nc(-c3ccco3)cc(C(F)(F)F)c12 | 31.6 µM (active) |
| O=c1c(-c2nnc(SCc3ccc(Cl)cc3)o2)cccn1Cc1ccccc1 | 39.8 µM (active) |
| CCCOc1ccc(C2C(C(=O)OC)=CN(CCOC)C=C2C(=O)OC)cc1 | 35.5 µM (active) |
| Fc1ccccc1N1CC(c2ccccc2)C(c2cccs2)=N1 (configuration not stated) | 35.5 µM (active) |
| Nc1nc2nc(-c3ccc(F)cc3)cc(C(F)(F)F)n2n1 | 25.1 µM (active) |

| SMILES | Potency |
| --- | --- |
| CCOc1ccc(C2C(C(=O)OC)=CN(CCOC)C=C2C(=O)OC)cc1 | 35.5 µM (active) |
| Cc1cccn2c(=O)c3cc(C#N)c(=O)n(CCCN4CCOCC4)c3nc12 | 35.5 µM (active) |
| COCCn1c(=O)[nH]c(=O)c2c(C(F)(F)F)cc(-c3cccs3)nc21 | 28.2 µM (active) |
| COC(=O)C1=CN(C)C=C(C(=O)OC)C1c1ccsc1 | 35.5 µM (active) |
| CCCCCCc1cc2cc(S(=O)(=O)c3ccc(F)cc3)c(=O)oc2cc1O | 31.6 µM (active) |
| COc1cccc(C2CN(c3ccc(F)cc3F)N=C2c2cccs2)c1OC (configuration not stated) | 39.8 µM (active) |
| O=c1oc2cc(Oc3c([N+](=O)[O-])cc(C(F)(F)F)cc3[N+](=O)[O-])ccc2c2c1CCCC2 | 35.5 µM (active) |
| CC(C)c1ccc2oc3nc(N)c(C(=O)O)cc3c(=O)c2c1 | 35.5 µM (active) |
| COc1ccc2c(c1)c1ncn(Cc3ccco3)c(=O)c1n2C | 35.5 µM (active) |
| Cc1cc(=O)oc2c(CN3CC(C)OC(C)C3)c(O)c(Cl)cc12 (configuration not stated) | 10 µM (active) |
| Cc1[nH]nc2c1-c1nc3ccccc3nc1C(C)(C)C2 | 28.2 µM (active) |
| COc1ccccc1C1CN(c2ccccc2)N=C1c1cccs1 (configuration not stated) | 39.8 µM (active) |
| COCCCNC(=O)c1c(N)n(-c2cccc(S(N)(=O)=O)c2)c2nc3ccccc3nc12 | 35.5 µM (active) |
| CCCn1c(=O)[nH]c(=O)c2c(C(=O)OCC)cc(-c3cccs3)nc21 | 35.5 µM (active) |
| O=c1oc2c(CN3CCOCC3)c(O)ccc2c2c1CCC2 | 25.1 µM (active) |
| O=c1c(-c2nnc(SCc3ccc(Cl)cc3Cl)o2)cccn1Cc1ccccc1 | 35.5 µM (active) |
| Nc1nc2nc(-c3cccs3)cc(C(F)(F)F)n2n1 | 28.2 µM (active) |
| C=CCn1c(=O)c(C#N)cc2c(=O)n3ccccc3nc21 | 35.5 µM (active) |
| Cc1cc(N2CCOCC2)nc2ccc(NC(=O)CCC(=O)N3CCCC(C)C3)cc12 (configuration not stated) | 39.8 µM (active) |
| N#Cc1ccc2c(c1)nc1ccccn12 | 35.5 µM (active) |
